In PubChem BioAssay:
Activity calls are given as the source filed them. Unless noted, no rule for the calls is given here.

Key:
[1] = anti-His antibody binders, primary screen, artefact control for SMM control protein annotation, biochemical, small-molecule microarray, 635 nm fluorescence (AID 1128); conditions: anti-His Alexa647 antibody binding, higher = more signal;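 also: score merges feature fluorescence with signal-to-noise for each printed compound spot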
[2] = tested on: Human papillomavirus type 1a E7 protein (residues 1-88); experiment: HPV1a E7 small-molecule binders, primary screen, biochemical, small-molecule microarray, residues 1-88, 635 nm (AID 1129); conditions: small-molecule microarray binding, fluorescence 635 nm; higher = more signal
[3] = target: Focal adhesion kinase 1 (Homo sapiens) (UniProt Q05397); experiment: small-molecule microarray binders of FAK, primary screen, biochemical, 635/667 nm fluorescence, BSA, DTT (AID 1130); conditions: PTK2 binding, 635 nm fluorescence, higher = more signal;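 also: composite of spot emission at 667 nm and signal to noise over triplicate slides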
Chain of Focal adhesion kinase 1 (Homo sapiens) (Q05397 whole entry, looked up): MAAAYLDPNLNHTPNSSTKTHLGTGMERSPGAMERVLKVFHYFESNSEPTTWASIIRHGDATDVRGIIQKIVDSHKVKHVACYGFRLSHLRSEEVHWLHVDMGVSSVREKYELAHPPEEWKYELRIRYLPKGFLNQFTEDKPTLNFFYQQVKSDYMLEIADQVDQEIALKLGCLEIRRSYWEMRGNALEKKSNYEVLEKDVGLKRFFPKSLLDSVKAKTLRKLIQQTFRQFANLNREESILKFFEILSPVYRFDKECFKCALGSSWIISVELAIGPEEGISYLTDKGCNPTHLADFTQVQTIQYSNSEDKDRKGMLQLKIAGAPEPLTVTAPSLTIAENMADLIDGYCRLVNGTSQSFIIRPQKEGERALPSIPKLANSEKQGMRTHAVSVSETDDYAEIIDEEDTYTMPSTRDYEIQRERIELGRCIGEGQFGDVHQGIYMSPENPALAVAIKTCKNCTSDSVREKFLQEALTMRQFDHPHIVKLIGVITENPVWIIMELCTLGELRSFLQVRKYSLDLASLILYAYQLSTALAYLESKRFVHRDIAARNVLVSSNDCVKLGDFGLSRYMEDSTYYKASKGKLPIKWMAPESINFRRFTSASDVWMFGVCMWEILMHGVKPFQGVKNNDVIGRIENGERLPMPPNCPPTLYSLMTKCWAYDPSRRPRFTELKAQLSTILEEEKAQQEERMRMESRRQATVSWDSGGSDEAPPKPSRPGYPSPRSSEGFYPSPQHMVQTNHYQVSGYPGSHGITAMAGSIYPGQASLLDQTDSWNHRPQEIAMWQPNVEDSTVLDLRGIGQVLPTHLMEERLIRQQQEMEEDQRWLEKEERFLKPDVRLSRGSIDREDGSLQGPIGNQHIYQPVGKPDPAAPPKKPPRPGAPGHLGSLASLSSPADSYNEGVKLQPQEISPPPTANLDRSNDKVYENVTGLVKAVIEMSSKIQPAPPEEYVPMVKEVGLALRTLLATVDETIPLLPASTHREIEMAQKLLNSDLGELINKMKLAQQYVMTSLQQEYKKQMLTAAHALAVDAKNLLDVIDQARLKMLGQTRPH

[4] = tested on: Fibrinogen (Alexa647-labelled); experiment: fibrinogen binders on compound microarrays, profiling panel, artefact control for SMM control-protein annotation, biochemical, small-molecule microarray, 635/667 nm fluorescence (AID 1131); conditions: fibrinogen-A647 binding fluorescence, higher = more signal;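 also: z-score merges 667 nm fluorescence with per-spot signal-to-noise over triplicate slides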
[5] = target: Follistatin (Homo sapiens) (UniProt P19883); experiment: follistatin binders on small-molecule microarrays, primary screen, biochemical, small-molecule microarray, 635/667 nm fluorescence (AID 1132); conditions: FST binding, 635 nm fluorescence, higher = more signal
Chain of Follistatin (Homo sapiens) (P19883 whole entry, looked up): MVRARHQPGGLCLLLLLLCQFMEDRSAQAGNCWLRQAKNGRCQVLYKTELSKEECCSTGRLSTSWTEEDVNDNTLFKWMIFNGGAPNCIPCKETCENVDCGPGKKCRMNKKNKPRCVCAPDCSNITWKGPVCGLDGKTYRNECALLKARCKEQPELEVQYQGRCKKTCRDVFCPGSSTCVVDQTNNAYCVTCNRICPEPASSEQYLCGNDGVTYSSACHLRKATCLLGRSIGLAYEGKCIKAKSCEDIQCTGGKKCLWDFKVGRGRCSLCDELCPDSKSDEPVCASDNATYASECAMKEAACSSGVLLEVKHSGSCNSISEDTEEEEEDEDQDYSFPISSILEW

[6] = target: Fibroblast growth factor 2 (Homo sapiens) (UniProt P09038); experiment: FGF2 binders on small-molecule microarrays, primary screen, biochemical, small-molecule microarray, 635/667 nm fluorescence (AID 1133); conditions: small-molecule microarray binding, FGF2, fluorescence 635/667; higher = more signal
Chain of Fibroblast growth factor 2 (Homo sapiens) (P09038 whole entry, looked up): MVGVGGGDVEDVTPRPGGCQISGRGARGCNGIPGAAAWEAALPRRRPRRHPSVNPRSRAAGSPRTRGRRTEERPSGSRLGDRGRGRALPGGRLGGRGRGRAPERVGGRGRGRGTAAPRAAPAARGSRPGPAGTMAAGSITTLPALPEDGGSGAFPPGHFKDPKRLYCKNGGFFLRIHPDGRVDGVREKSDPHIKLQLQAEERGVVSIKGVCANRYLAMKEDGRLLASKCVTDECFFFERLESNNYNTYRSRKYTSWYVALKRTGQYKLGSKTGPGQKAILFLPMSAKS

[7] = mitochondrial membrane potential change in A549 cells, profiling panel, cell-based, JC-1 fluorescence, basal, 24 h, 100 nL (AID 1138); conditions: higher = more signal;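 also: A549 lung adenocarcinoma cells under basal conditions with no added stimulus; test concentration not given here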
Lefty1 = Lefty1 binders on small-molecule microarrays, primary screen, biochemical, small-molecule microarray, 635/667 nm fluorescence (AID 1139); conditions: small-molecule microarray binding, fluorescence 635/667; higher = more signal
[8] = tested on: wheat germ agglutinin (Triticum aestivum), Alexa647-labelled; experiment: wheat germ agglutinin binders on compound microarrays, profiling panel, artefact control for SMM control-protein annotation, biochemical, small-molecule microarray, 635/667 nm fluorescence (AID 1140); conditions: WGA-A647 binding, 635 nm fluorescence, higher = more signal;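 also: score merges 667 nm feature emission with signal to noise over triplicate slides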
[9] = target: Luciferin 4-monooxygenase (Photinus pyralis) (UniProt P08659); experiment: firefly luciferase enzyme inhibitors, primary screen, biochemical, luminescence, purified enzyme, 2006 set (AID 1141); conditions: SteadyGlo luminescence, 30 min, higher = more signal, called active from +8 up or from −8 down;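 also: cell-free assay with purified firefly luciferase at 100 ng per well in PBS; test concentration not given here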
Chain of Luciferin 4-monooxygenase (Photinus pyralis) (P08659 whole entry, looked up): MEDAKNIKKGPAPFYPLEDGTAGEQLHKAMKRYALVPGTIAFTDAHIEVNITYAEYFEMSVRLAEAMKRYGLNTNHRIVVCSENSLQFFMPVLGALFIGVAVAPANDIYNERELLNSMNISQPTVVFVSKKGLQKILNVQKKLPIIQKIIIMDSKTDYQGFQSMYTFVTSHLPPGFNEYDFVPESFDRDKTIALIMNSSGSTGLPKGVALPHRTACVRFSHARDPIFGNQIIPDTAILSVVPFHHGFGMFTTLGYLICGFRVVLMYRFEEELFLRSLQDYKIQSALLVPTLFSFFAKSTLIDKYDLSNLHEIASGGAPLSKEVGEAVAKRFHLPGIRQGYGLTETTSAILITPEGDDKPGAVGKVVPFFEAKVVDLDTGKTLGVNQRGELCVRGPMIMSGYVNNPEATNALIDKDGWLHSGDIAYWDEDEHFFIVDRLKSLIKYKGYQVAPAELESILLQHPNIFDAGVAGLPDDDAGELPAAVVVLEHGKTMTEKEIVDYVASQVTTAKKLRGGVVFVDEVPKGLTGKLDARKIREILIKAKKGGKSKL

[10] = tested on: Wnt5a (protein binding on small-molecule microarray); experiment: Wnt5a binders on small-molecule microarray, primary screen, biophysical, 635/667 nm fluorescence (AID 1142); conditions: 635 nm fluorescence, higher = more signal;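 also: fluorescence read at 667 nm with signal to noise per printed feature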
[11] = cell viability in Huh7 cells, primary screen, cytotoxicity control for HCV replication inhibitor project, CellTiter-Glo luminescence, basal, 48 h (AID 1143); conditions: Huh7 HCV replicon, higher = more signal, called active from +8 up or from −8 down;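 also: Huh7 hepatoma cells carrying a hepatitis C replication reporter with no stimulus; test concentration not given here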
[12] = P. aeruginosa biofilm formation inhibitors, primary screen, PAO1 strain, BacTiter-Glo luminescence, LB-PBS (AID 1144); conditions: 12 h, higher = more signal
[13] = CREB reporter modulators without forskolin, primary screen, cell-based, PC12, CRE-LacZ reporter, unstimulated (AID 1145); conditions: no forskolin, luminescence, 4.5 h, higher = more signal, called active from +8 up or from −8 down
[14] = CREB reporter modulators under forskolin, primary screen, cell-based, PC12, CRE-LacZ reporter, forskolin-stimulated (AID 1146); conditions: luminescence, 4.5 h, higher = more signal, called active from +8 up or from −8 down;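 also: PC12 cells with 6xCRE LacZ reporter stimulated by forskolin 10 µM; beta-galactosidase reporter signal reflecting CREB driven transcription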
[15] = target: Streptavidin (Streptomyces avidinii) (UniProt P22629); experiment: streptavidin binders on small-molecule microarray, primary screen, artefact control for SMM compound annotation, biophysical, 635/667 nm fluorescence (AID 1147); conditions: streptavidin binding, higher = more signal;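 also: signal reflects streptavidin binding to arrayed compounds as a control protein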
Chain of Streptavidin (Streptomyces avidinii) (P22629 whole entry, looked up): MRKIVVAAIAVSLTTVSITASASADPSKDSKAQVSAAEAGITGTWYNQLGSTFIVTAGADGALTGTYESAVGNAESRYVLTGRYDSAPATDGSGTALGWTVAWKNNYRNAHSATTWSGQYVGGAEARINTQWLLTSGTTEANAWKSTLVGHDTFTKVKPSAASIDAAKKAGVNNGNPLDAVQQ

[16] = small-molecule binders of probe aInhba, primary screen, biochemical, small-molecule microarray, 635/667 nm fluorescence (AID 1148); conditions: higher = more signal;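 also: score merges 667nm spot fluorescence with signal-to-noise for antibody binding to printed compounds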
Torsin-1A (Homo sapiens) [17] = target: Torsin-1A (Homo sapiens) (UniProt O14656); experiment: torsin A binders from cell lysate, primary screen, small-molecule microarray, wild-type, 635/667 nm (AID 1149); conditions: COS7 hTOR1A-WT lysate, 635 nm fluorescence, higher = more signal
Chain of Torsin-1A (Homo sapiens) (O14656 whole entry, looked up): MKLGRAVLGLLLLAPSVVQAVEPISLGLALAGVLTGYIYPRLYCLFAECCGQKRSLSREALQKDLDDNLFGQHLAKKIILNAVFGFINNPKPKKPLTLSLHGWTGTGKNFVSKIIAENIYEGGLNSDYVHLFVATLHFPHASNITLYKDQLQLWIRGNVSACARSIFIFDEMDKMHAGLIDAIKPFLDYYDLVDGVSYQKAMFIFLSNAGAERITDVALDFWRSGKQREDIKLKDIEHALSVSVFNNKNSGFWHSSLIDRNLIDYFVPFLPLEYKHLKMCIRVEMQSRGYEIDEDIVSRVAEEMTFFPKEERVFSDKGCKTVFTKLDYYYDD

Torsin-1A (Homo sapiens) [18] = target: Torsin-1A (Homo sapiens) (UniProt O14656); experiment: small-molecule binders of mutant TOR1A in lysate, primary screen, cell lysate, small-molecule microarray, COS7 lysate, 635/667 nm fluorescence (AID 1150); conditions: COS7 hTOR1A mutant lysate, 635 nm fluorescence, higher = more signal;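 also: score pools 667 nm emission and signal to noise measuring lysate protein binding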
[19] = tested on: Sonic hedgehog protein (Shh); experiment: small-molecule binders of Shh protein, primary screen, biochemical, small-molecule microarray, 635/667 nm fluorescence (AID 1151); conditions: small-molecule microarray binding, 635 nm fluorescence; higher = more signal;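 also: Shh protein binding to compounds spotted on small-molecule microarray slides; score combines spot fluorescence intensity with signal-to-noise across triplicate slides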

CC1=C[C@@]2(CO)C(=O)[C@]3(CO3)[C@@H]1[C@H]1[C@]2(C)C=C(CO)C(=O)[C@]12CO2
composite z-score [1]: 0.0455
composite z-score [2]: -0.0634
composite z-score [3]: 0.206
composite z-score [4]: -0.403
composite z-score [5]: 0.443
composite z-score [6]: 0.165
z-score [7]: 0.173
composite z-score (Lefty1): 0.381
composite z-score [8]: 0.207
z-score [9]: 0.538 (inactive)
composite z-score [10]: 0.129
z-score [11]: -0.0354 (inactive)
z-score [12]: -0.108 (inactive)
z-score [13]: 0.314 (inactive)
z-score [14]: 1.51 (inactive)
composite z-score [15]: 0.006
composite z-score [16]: -0.103
composite z-score (Torsin-1A (Homo sapiens) [17]): 0.145
composite z-score (Torsin-1A (Homo sapiens) [18]): 0.171
composite z-score [19]: 0.265

O=C(CS)NCCCCCNC(=O)[C@@H]1C[C@@H]2C(=O)N3CCC[C@H]3C(=O)N2[C@@H]1c1cccc(OCCO)c1
composite z-score [1]: 2.66
composite z-score [2]: 1.21
composite z-score [3]: 0.515
composite z-score [4]: -0.561
composite z-score [5]: 1.28
composite z-score [6]: 1.24
z-score [7]: 0.777
composite z-score (Lefty1): -0.283
composite z-score [8]: -0.161
z-score [9]: -1.38 (inactive)
composite z-score [10]: 0.336
z-score [11]: -0.0341 (inactive)
z-score [12]: -0.448 (inactive)
z-score [13]: 0.143 (inactive)
z-score [14]: -0.16 (inactive)
composite z-score [15]: 0.281
composite z-score [16]: -0.46
composite z-score (Torsin-1A (Homo sapiens) [17]): 1.44
composite z-score (Torsin-1A (Homo sapiens) [18]): 0.656
composite z-score [19]: 0.792

C=CC[C@]1(C(=O)O)COC(c2ccc(OCCCO)cc2)=N1
composite z-score [1]: 1.53
composite z-score [2]: 0.205
composite z-score [3]: -0.0931
composite z-score [4]: 0.219
composite z-score [5]: 0.372
composite z-score [6]: -0.105
z-score [7]: 0.0454
composite z-score (Lefty1): 0.378
composite z-score [8]: 0.342
z-score [9]: -0.497 (inactive)
composite z-score [10]: -0.0405
z-score [11]: 0.543 (inactive)
z-score [12]: -0.852 (inactive)
z-score [13]: 1.46 (inactive)
z-score [14]: 0.123 (inactive)
composite z-score [15]: -0.447
composite z-score [16]: -0.103
composite z-score (Torsin-1A (Homo sapiens) [17]): -0.0985
composite z-score (Torsin-1A (Homo sapiens) [18]): 0.338
composite z-score [19]: 0.0518

COc1ccc([Si](C)(C)[C@@H]2[C@@H](CC(=O)N(CCO)Cc3ccccc3)O[C@]3(C(=O)N(Cc4cccc(N5CCOC5=O)c4)c4ccccc43)[C@H]2C)cc1
composite z-score [1]: 1.78
composite z-score [2]: 1.13
composite z-score [3]: 0.139
composite z-score [4]: 0.732
composite z-score [5]: 0.583
composite z-score [6]: 0.393
z-score [7]: -0.154
composite z-score (Lefty1): 0.899
composite z-score [8]: 0.717
z-score [9]: 0.229 (inactive)
composite z-score [10]: -0.129
z-score [11]: -5.47 (inactive)
z-score [12]: -0.122 (inactive)
z-score [13]: 0.748 (inactive)
z-score [14]: -0.62 (inactive)
composite z-score [15]: -0.121
composite z-score [16]: -0.176
composite z-score (Torsin-1A (Homo sapiens) [17]): 0.787
composite z-score (Torsin-1A (Homo sapiens) [18]): 0.347
composite z-score [19]: 1.52

CC(C)(C)N1CC=CC23O[C@@H]4C=CCOC(=O)[C@@H]4[C@H]2C(=O)N(CCCCCCO)[C@@H]3C1=O (stereo not given in full)
composite z-score [1]: 0.184
composite z-score [2]: -0.184
composite z-score [3]: 0.527
composite z-score [4]: -1.52
composite z-score [5]: -1.42
composite z-score [6]: -0.877
z-score [7]: -0.12
composite z-score (Lefty1): -0.447
composite z-score [8]: 0.132
z-score [9]: -0.234 (inactive)
composite z-score [10]: -0.373
z-score [11]: 0.0926 (inactive)
z-score [12]: 2.06 (inactive)
z-score [13]: 0.475 (inactive)
z-score [14]: 0.437 (inactive)
composite z-score [15]: -0.772
composite z-score [16]: -0.209
composite z-score (Torsin-1A (Homo sapiens) [17]): -0.191
composite z-score (Torsin-1A (Homo sapiens) [18]): 0.769
composite z-score [19]: -1.13

CCOC(=O)C[C@H]1[C@H](OC(=O)c2ccc(C(=O)c3ccccc3)cc2)[C@@H](NC(=O)Cc2ccc(OC)cc2)c2cc(OCCCO)ccc2N1C(=O)c1ccccc1
composite z-score [1]: 0.305
composite z-score [2]: 0.498
composite z-score [3]: 0.15
composite z-score [4]: 0.157
composite z-score [5]: -0.17
composite z-score [6]: 0.23
z-score [7]: 1.14
composite z-score (Lefty1): 0.162
composite z-score [8]: -0.337
z-score [9]: 0.449 (inactive)
composite z-score [10]: 0.328
z-score [11]: -0.117 (inactive)
z-score [12]: -0.0806 (inactive)
z-score [13]: 1.47 (inactive)
z-score [14]: 0.926 (inactive)
composite z-score [15]: 0.162
composite z-score [16]: -0.0762
composite z-score (Torsin-1A (Homo sapiens) [17]): 0.0313
composite z-score (Torsin-1A (Homo sapiens) [18]): 0.337
composite z-score [19]: 0.622

CCCNC(=O)[C@@H]1c2ccccc2C(=O)N(C(C)C)[C@H]1c1ccc(CO)cc1
composite z-score [1]: 3
composite z-score [2]: -0.645
composite z-score [3]: -0.19
composite z-score [4]: -0.29
composite z-score [5]: -0.577
composite z-score [6]: -0.517
z-score [7]: 1.39
composite z-score (Lefty1): -0.371
composite z-score [8]: -0.03
z-score [9]: 0.407 (inactive)
composite z-score [10]: -0.122
z-score [11]: -0.0095 (inactive)
z-score [12]: -0.521 (inactive)
z-score [13]: -0.412 (inactive)
z-score [14]: 0.211 (inactive)
composite z-score [15]: -0.0547
composite z-score [16]: 0.0658
composite z-score (Torsin-1A (Homo sapiens) [17]): -0.215
composite z-score (Torsin-1A (Homo sapiens) [18]): 0.0984
composite z-score [19]: -0.121

[N-]=[N+]=NCc1ccccc1C[C@@]1(C(=O)N2CCCCC2)N=C(c2ccc(OCCCO)cc2)O[C@@H]1c1ccccc1
composite z-score [1]: 0.686
composite z-score [2]: 1.12
composite z-score [3]: 0.214
composite z-score [4]: 0.519
composite z-score [5]: 0.24
composite z-score [6]: 0.201
z-score [7]: 0.144
composite z-score (Lefty1): -0.693
composite z-score [8]: 0.636
z-score [9]: -0.362 (inactive)
composite z-score [10]: 0.462
z-score [11]: -4.99 (inactive)
z-score [12]: 0.914 (inactive)
z-score [13]: -0.552 (inactive)
z-score [14]: 0.886 (inactive)
composite z-score [15]: 0.325
composite z-score [16]: 0.159
composite z-score (Torsin-1A (Homo sapiens) [17]): -0.0373
composite z-score (Torsin-1A (Homo sapiens) [18]): 0.601
composite z-score [19]: -0.762

Cc1cc(C)c(C(O)C2C=CC3C(=O)N(c4ccccc4)C(=O)C3N2Nc2ccc(C(C)C)cc2)c(C)c1 (stereo not given)
composite z-score [1]: 1.11
composite z-score [2]: 1.26
composite z-score [3]: 1.22
composite z-score [4]: 1.02
composite z-score [5]: 0.811
composite z-score [6]: 0.375
z-score [7]: 0.178
composite z-score (Lefty1): -0.138
composite z-score [8]: 1.39
z-score [9]: -0.197 (inactive)
composite z-score [10]: 0.704
z-score [11]: 0.366 (inactive)
z-score [12]: -0.342 (inactive)
z-score [13]: 0.629 (inactive)
z-score [14]: 1.07 (inactive)
composite z-score [15]: 1.71
composite z-score [16]: 0.375
composite z-score (Torsin-1A (Homo sapiens) [17]): 0.385
composite z-score (Torsin-1A (Homo sapiens) [18]): 0.333
composite z-score [19]: -0.297

COCCOC(=O)N1C(=O)[C@@]2(c3cc(C#CC4=CCCCC4)ccc31)[C@H](c1ccc(OCCO)cc1)N1[C@H](c3ccccc3)[C@H](c3ccccc3)OC(=O)[C@H]1[C@@H]2C(=O)N1CCN(c2ncccn2)CC1
composite z-score [1]: 0.433
composite z-score [2]: 1.15
composite z-score [3]: 0.067
composite z-score [4]: 0.574
composite z-score [5]: 1.29
composite z-score [6]: 0.692
z-score [7]: -1.27
composite z-score (Lefty1): 0.853
composite z-score [8]: 0.5
z-score [9]: -2.01 (inactive)
composite z-score [10]: 0.323
z-score [11]: -1.24 (inactive)
z-score [12]: 1.04 (inactive)
z-score [13]: 0.212 (inactive)
z-score [14]: -0.674 (inactive)
composite z-score [15]: 0.0363
composite z-score [16]: 0.0649
composite z-score (Torsin-1A (Homo sapiens) [17]): 0.767
composite z-score (Torsin-1A (Homo sapiens) [18]): 0.501
composite z-score [19]: 0.772
